Assay outcomes from PubChem BioAssay.
A selection: hits, their analogues and other compounds. The true share with any hit is near 3%.
TRb-SRC2 inh: qHTS for Inhibitors of the Interaction of Thyroid Hormone Receptor and Steroid Receptor Coregulator 2; Thyroid hormone receptor beta (Homo sapiens), P10828; TRbeta-SRC2 peptide binding, fluorescence polarization; receptor liganded with 1 µM T3; AID 1469, 2008; 0.065% of 280,000 active; Potency, µM (series often up to 106 µM), for inactives: at the highest dose activity change, negative = inhibition, usual class: inhibitors;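 note: plate controls were bound peptide for no effect and peptide without receptor for full effect; nearly all actives have a fitted effect of over 50% in size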
Target sequence (P10828 whole entry, looked up): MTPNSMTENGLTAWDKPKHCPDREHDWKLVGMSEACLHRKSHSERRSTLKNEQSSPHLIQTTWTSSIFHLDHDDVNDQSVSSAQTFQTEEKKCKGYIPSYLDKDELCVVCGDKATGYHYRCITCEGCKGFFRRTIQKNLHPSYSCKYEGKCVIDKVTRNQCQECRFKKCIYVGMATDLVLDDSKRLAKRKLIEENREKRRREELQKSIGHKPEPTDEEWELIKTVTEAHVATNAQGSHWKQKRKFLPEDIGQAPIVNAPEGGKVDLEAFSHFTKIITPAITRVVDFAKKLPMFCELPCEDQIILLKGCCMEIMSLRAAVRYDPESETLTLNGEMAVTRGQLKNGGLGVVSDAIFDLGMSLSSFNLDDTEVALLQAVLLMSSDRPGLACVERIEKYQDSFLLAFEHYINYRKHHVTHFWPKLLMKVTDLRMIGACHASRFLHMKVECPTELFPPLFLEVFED
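Each compound concentration gave % activity, normalized to unbound and bound Texas Red SRC2 controls, from polarization read after 5 hr ambient incubation with T3-loaded human TRb LBD.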
Tau fibril ThT: qHTS for Inhibitors of Tau Fibril Formation, Thioflavin T Binding. 2.1% of 270,000 active. recombinant tau K18 P301L, heparin-induced fibrillization, ThT fluorescence. Potency, µM (top dose mostly 57.4 µM), without a hit: top-dose activity, negative = inhibition, hits mostly inhibitors; note: nearly all actives have a fitted effect of over 55% in size
Target sequence (P10636 561-689 P618L limits assumed): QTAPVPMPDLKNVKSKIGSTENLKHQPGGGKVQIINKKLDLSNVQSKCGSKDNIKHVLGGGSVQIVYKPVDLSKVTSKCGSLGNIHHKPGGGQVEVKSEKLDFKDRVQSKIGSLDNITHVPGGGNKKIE
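Heparin-induced (20 uM) aggregation of recombinant human K18 P301L tau, 15 uM unlabeled with 0.24 uM labeled, pH 7 acetate buffer, 6 hr at 37 C with compound. Fibrils quantified by 30 uM ThT fluorescence after 1 hr ambient incubation.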
TR SRC2 fluor cs: Total Fluorescence Counterscreen for Inhibitors of the Interaction of Thyroid Hormone Receptor and Steroid Receptor Coregulator 2; TRb/SRC2 Texas Red total fluorescence interference; Potency, µM (top dose mostly 106 µM), inactives show at the highest dose fluorescence change, negative = quenching; 0.29% of 280,000 active; AID 1479, 2009; active = well fitted curve in either direction with a large enough effect; inconclusive = small, poorly fitted or top-dose-only effect
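Human TRb ligand-binding domain at 0.6 uM with 20 nM Texas Red SRC2 peptide in Tris buffer containing 1 uM T3 and 5% DMSO, incubated with compound 5 h at ambient temperature. Total fluorescence (555/632 nm) calculated as parallel + 2 × perpendicular.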
Tau fluor counter: Counterscreen qHTS for Inhibitors of Tau Fibril Formation, Fluorescence Polarization; tau K18 P301L Alexa594 fluorescence, heparin fibrillization; Potency, µM (doses to about 57.7 µM), inactives show top-dose activity change, negative = decrease; 0.93% of 280,000 active; note: nearly all actives have a fitted effect of over 55% in size
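Human K18 P301L tau (15 uM unlabeled plus 0.24 uM Alexa 594-labeled, final) in 100 mM sodium acetate pH 7 was mixed with compound and 20 uM heparin and incubated 6 hr at 37 C.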
Tau fibril FP: qHTS for Inhibitors of Tau Fibril Formation, Fluorescence Polarization; K18 P301L tau heparin fibrillization, Alexa594 FP, 6 h; Microtubule-associated protein tau (Homo sapiens), P10636; Potency, µM (series often up to 57.7 µM), inactives show top-dose activity, negative = inhibition, usual class: inhibitors; 0.39% of 280,000 active; note: nearly all actives have a fitted effect of over 55% in size
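Heparin (20 uM) drove fibril formation of recombinant tau K18 P301L, 15 uM unlabeled with 0.24 uM Alexa 594 label, for 6 hr at 37 C in 100 mM sodium acetate pH 7. Fluorescence polarization (555/632 nm) read 1 hr after 30 uM ThT.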
* hit, by the source's call; ? = inconclusive; / = no result shown; [ ] = another dose, or the depositor's remark. Unless noted, calls come from the whole dose curve; as a rule, active = well fitted curve in the direction sought with a large enough effect; inconclusive = small, poorly fitted or top-dose-only effect, or another doubt; inactive = no such curve, though single readings can be large; an effect the other way counts as inactive or inconclusive. Unless noted, % is set by controls: 0 for no effect and ±100 for the full control effect; potency is the fitted concentration of half-maximal effect.

SMILES	TRb-SRC2 inh	Tau fibril ThT	TR SRC2 fluor cs	Tau fluor counter	Tau fibril FP
O=c1c(O)c(-c2ccc(O)c(O)c2)oc2c(OC3OC(CO)C(O)C(O)C3O)c(O)cc(O)c12 (configuration not stated)	4%	14µM*	-2%	-28%	?
Cc1ccc(S(=O)(=O)Nc2nsc(N)n2)cc1	-22%	11µM*	0%	-23%	18µM*
Cc1ccc(S(=O)(=O)N/N=C/c2c[nH]c3ccccc23)cc1	-1%	?	-10%	?	12%
Cc1ccc(NC(=O)/C(C#N)=C(\N)C(Cl)(Cl)Cl)nc1	-1%	25µM*	2%	-22%	?
COc1ccc(/C=N\Nc2ccc([N+](=O)[O-])cc2)c(C(=O)O)c1OC	4%	13µM*	-3%	-18%	6%
O=C1c2ccccc2C(=O)C1c1nccc2ccccc12	0%	1.4µM*	-4%	-18%	-8%
Cc1ccc(C(=O)N/N=C(/CC(=O)c2cccs2)C(F)(F)F)cc1	-2%	?	2%	-17%	9%
COc1ccc(-c2cc(=O)n(-c3ccc([N+](=O)[O-])cc3)[nH]2)cc1	-7%	11µM*	-2%	?	1%
CCCCC#Cc1nc(NC)c2ncn([C@@H]3O[C@@H](CO)[C@H](O)[C@H]3O)c2n1	-4%	-1%	-1%	-5%	-3%
CC(=O)c1ccc(NC(=O)Cn2cc3c(n2)CCCC3)cc1	5%	-8%	-3%	-8%	-5%
COc1cc(/C=N/Nc2nc3ccccc3o2)cc(OC)c1O	-5%	14µM*	-11%	?	8%
O=Nc1ccc(O)c2ncccc12	8%	?	-6%	-29%	?
O=C(Nc1cccc(O)c1)c1cccc(S(=O)(=O)N2CCCC2)c1	5%	-13%	-4%	-17%	1%
C/C(=N\Nc1cc(C)nc(-c2ccccc2O)n1)c1ccccc1O	-1%	?	-1%	10µM*[quencher]	?
CCN(Cc1ccccc1)S(=O)(=O)c1ccc2[nH]c3c(c2c1)CCCCC3	1%	0%	-1%	7.9µM*[quencher]	2%
O=C(COc1ncnc2ccc(Br)cc12)Nc1ccc(N2CCOCC2)cc1	2%	-19%	-2%	-24%	13%
CC(C)NC(=O)Cn1nnc(-c2ccc(Cl)cc2)n1	0%	25µM*	-3%	?	?
COC(=O)c1sc(N2C(=O)c3oc4ccc(C)cc4c(=O)c3C2c2ccc(OC)cc2)nc1C (configuration not stated)	-4%	?	6%	-8%	5%
COCCNC(=O)C1CCC(Cn2c(=S)[nH]c3ccccc3c2=O)CC1 (configuration not stated)	5%	7%	1%	0%	0%
COc1ccc2ccc3c(c2c1)N=CC1(O3)N(C)c2ccccc2C1(C)C (configuration not stated)	28µM*	10µM*	?	?	22µM*
CCOC(=O)Cc1csc(NC(=O)c2sc3nc4cc(C)ccc4cc3c2N)n1	-18%	2.5µM*	6%	?	14%
Cc1ccc(NC(=O)CN2C(=O)N/C(=C/c3cccn3-c3ccc(C(=O)O)cc3)C2=O)cc1	5%	-8%	-13%	-5%	4%
Cc1cc(C)c2c(=O)n(CC(=O)N3CCC(N4CCCCC4)CC3)sc2n1	0%	25µM*	0%	?	25µM*
Nn1cnnc1N/N=C\c1ccc(-c2ccccc2[N+](=O)[O-])o1	-21%	7.9µM*	?	?	?
CCN(CC)c1ccc(/C=N/NC(=O)c2cnccn2)cc1	-12%	14µM*	-6%	-17%	-4%
SMILES	TRb-SRC2 inh	Tau fibril ThT	TR SRC2 fluor cs	Tau fluor counter	Tau fibril FP
CCN1CCN(c2csc3ccc(Cl)cc3c2=O)CC1	7%	?	5%	-28%	-3%
CC1CCCN(c2csc3ccccc3c2=O)C1 (configuration not stated)	6%	?	0%	-20%	6%
CCOc1ccc(/C=N/NC(=O)Cc2csc(Nc3cccc(C(F)(F)F)c3)n2)c(OCC)c1	0%	-1%	-2%	?	?
COc1cccc(CC(=O)Nc2ccc3nc(Nc4cccc(C(F)(F)F)c4)cc(C)c3c2)c1	5%	?	-2%	7.1µM*[quencher]	?
COc1cccc(Nc2ccc(Nc3cccc(OC)c3)nn2)c1	-2%	?	-5%	13µM*[quencher]	9%
COc1cccc(NC(=O)Nc2ccc3c(c2)N(C)C(=O)CS3)c1	7%	?	-7%	14µM*[quencher]	2%
O=C(COc1ccccc1-c1nc(-c2ccccc2)no1)Nc1ccccc1[N+](=O)[O-]	2%	-17%	-2%	-29%	4%
Cc1nn(-c2ccccc2)c(N)c1N=Nc1ccccc1	-3%	8.9µM*	1%	?	2%
COc1ccc(OC)c(NC(=O)C2CCCN(S(=O)(=O)c3ccc4[nH]c(=O)ccc4c3)C2)c1 (configuration not stated)	3%	-18%	-2%	?	7%
COc1cccc(Nc2nc(-c3cccc(N4C(=O)c5ccccc5C4=O)c3)cs2)c1	3%	?	0%	7.9µM*[quencher]	?
COC(=O)C(N)Cc1ccc(O)c(O)c1 (configuration not stated)	4%	?	2%	-13%	1%
COc1ccc(N2CCN(CCCNC(=O)c3cc(Nc4ccc(OC)cc4OC)nc4ccccc34)CC2)cc1	-4%	18µM*	-7%	16µM*[quencher]	11%
Cc1ccc(S(=O)(=O)OCC2CN3C(CCC(C)C3c3ccc(Br)cc3)C(=O)O2)cc1 (configuration not stated)	1%[11.2 µM]	-17%[11.5 µM]	?	-19%[11.6 µM]	-1%[11.6 µM]
CCN(CC)S(=O)(=O)c1ccc(C(=O)/C=C/c2ccc(-c3ccc([N+](=O)[O-])cc3)o2)cc1	-3%	?	2%	?	9%
